Screening data as filed in PubChem BioAssay.
S2 tox = reduces viability in counter-screen for ATXN expression inhibitors; S2 cells (HEK-293 line with an ATXN2-luciferase reporter) viability, CellTiter-Fluor protease fluorescence, 24 h; Potency, µM (top dose mostly 56.7 µM), usual class: cytotoxic; hit rate 0.49% among 400,000; further: nearly all actives have a fitted effect of over 40% in size
Six1-Eya2 inh = Six1/Eya2 interaction inhibition; Q15475+O00167; AlphaScreen GST-Six1/His-Eya2 binding, biochemical; active compounds read low; activity change, % (concentration not given with the values); hit rate 0.56% among 360,000; AID 651725; in the data active means activity change below about -65%; inconclusive means mostly about -30% to -63%
Target sequence (O00167 whole entry, looked up): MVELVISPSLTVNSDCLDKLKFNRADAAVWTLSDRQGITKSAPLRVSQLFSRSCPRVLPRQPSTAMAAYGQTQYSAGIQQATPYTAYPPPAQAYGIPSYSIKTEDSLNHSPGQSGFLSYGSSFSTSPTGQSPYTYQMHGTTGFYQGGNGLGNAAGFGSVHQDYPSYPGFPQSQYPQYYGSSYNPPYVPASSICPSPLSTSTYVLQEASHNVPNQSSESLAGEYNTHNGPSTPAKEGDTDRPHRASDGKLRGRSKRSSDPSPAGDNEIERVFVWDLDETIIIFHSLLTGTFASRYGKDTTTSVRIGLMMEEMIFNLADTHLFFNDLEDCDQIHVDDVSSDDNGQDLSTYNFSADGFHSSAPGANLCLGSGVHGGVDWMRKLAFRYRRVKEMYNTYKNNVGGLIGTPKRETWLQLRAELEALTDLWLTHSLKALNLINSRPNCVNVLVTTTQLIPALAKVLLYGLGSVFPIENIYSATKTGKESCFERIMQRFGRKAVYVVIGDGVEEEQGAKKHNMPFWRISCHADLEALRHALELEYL
Target sequence (Q15475 whole entry, looked up): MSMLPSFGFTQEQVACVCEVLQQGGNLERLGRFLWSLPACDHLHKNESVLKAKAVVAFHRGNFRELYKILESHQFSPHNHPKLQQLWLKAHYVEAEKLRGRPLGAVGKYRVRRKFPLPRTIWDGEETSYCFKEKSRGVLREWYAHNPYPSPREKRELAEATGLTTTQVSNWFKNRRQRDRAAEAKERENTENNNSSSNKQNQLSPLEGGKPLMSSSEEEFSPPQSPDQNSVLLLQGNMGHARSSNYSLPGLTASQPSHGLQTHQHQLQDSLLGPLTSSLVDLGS
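Homogeneous AlphaScreen proximity assay pairing GST-Six1 with His-tagged Eya2 (added as 5X mix: 250 nM and 500 nM) in 50 mM Tris pH 8.0, 300 mM NaCl, 1 mM TCEP. Glutathione donor and nickel acceptor beads; 1 h, 37 °C, dark.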
ATXN2 expr inh = inhibitors of ATXN2 expression; HEK-293 ATXN2-luciferase reporter, luminescence, 24 h; Potency, µM (highest dose often 57 µM), most hits filed as inhibitors; hit rate 0.72% among 360,000; further: nearly all actives have a fitted effect of over 55% in size
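qHTS (up to 57 uM final) was run with 24 h compound exposure of reporter cells at 37 °C. Each well was multiplexed: SteadyGlo luminescence measured ATXN2-luciferase expression after a fluorogenic Gly-Phe-AFC viability readout (25 uM final).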
TGFb inhibitor = inhibitors of TGF-b signaling; HepG2 CAGA-GFP TGF-b/SMAD3 reporter, GFP fluorescence, 18 h; TGF-beta stimulated, 500 pg/mL final; Potency, µM (titrated, usually from 46.1 µM), hits mostly inhibitors; hit rate 1.2% among 410,000; AID 588855; further: nearly all actives have a fitted effect of over 65% in size
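HEPG2 CAGA-GFP cells (1000/well, DMEM with 1% FBS) were pre-incubated 2 h at 37 degrees C, given compound by pin tool, then stimulated with TGF-beta at 500 pg/mL final for 18 h before per-cell GFP fluorescence imaging.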
CtBP-E1A blk = blocks the CtBP interaction with E1A. hit rate 0.49% among 340,000. AlphaScreen GST-E1A/His-CtBP binding, 1536-well; active compounds read low. AID 651724. activity change, % (test concentration not listed); in the data active means activity change below about -65%; inconclusive means mostly about -30% to -63%
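GST-E1A and His-tagged CtBP (125 nM each as 5X stock) were preincubated with pin-transferred compound for 2 h at 37 °C in the dark, then glutathione donor and nickel acceptor beads were added for 1 h before AlphaScreen reading.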
HepG2 viability = kills HepG2 cells in TGF-b inhibitor counter-screen; Potency, µM (doses to about 46.1 µM), actives largely listed as cytotoxic; HepG2 CAGA-GFP viability, ATP luminescence, 18 h; AID 588856; hit rate 0.76% among 410,000
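CellTiter-Glo luminescence gave cytotoxicity after 18 hours at 37 degrees C. The cells were HepG2 CAGA-GFP in 1% FBS DMEM, stimulated with 500 pg/mL TGF-beta after compound addition. %Activity was normalised to no-cell wells (complete cell-killing) and DMSO (no toxicity), and curves were fitted and classified.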
Each line names hits and unclear results; the compound was inactive in the other large screens; ! = not confirmed by another sample. Hits are enriched below; roughly 2.8% of the tested compounds scored in any of these assays. Unless noted, the call rests on the fitted dose curve; in most records, active means well fitted curve in the direction sought with a large enough effect; inconclusive means small, poorly fitted or top-dose-only effect, or another doubt; inactive means no such curve, though single readings can be large; an effect the other way counts as inactive or inconclusive.

Cc1ccc(S(=O)(=O)N2CCN(Cc3ccccc3Cl)CC2)cc1	TGFb inhibitor inconclusive (no result: Six1-Eya2 inh, CtBP-E1A blk)
NC[C@H]1O[C@H](O[C@@H]2[C@@H](O)[C@@H](O[C@H]3O[C@H](CO)[C@@H](O)[C@H](N)[C@@H]3O)[C@H](N)C[C@@H]2N)[C@H](O)[C@@H](O)[C@H]1O	none (no result: S2 tox, Six1-Eya2 inh, TGFb inhibitor, CtBP-E1A blk, HepG2 viability)
O=C(NCCc1nnc2n1CCN(Cc1c(F)cccc1F)CC2)c1ccc(F)cc1	none (no result: Six1-Eya2 inh, ATXN2 expr inh, TGFb inhibitor, CtBP-E1A blk, HepG2 viability)
O=C(NCCc1ccccc1)c1ccc2c(c1)OCCCO2	ATXN2 expr inh 0.71µM
O=C(NC1CCNCC1)c1[nH]ncc1NC(=O)c1c(Cl)cccc1Cl	ATXN2 expr inh 0.385µM (no result: S2 tox, Six1-Eya2 inh, TGFb inhibitor, CtBP-E1A blk, HepG2 viability)
CCc1ccc(NC(=O)c2ccc3c(=O)n4c(nc3c2)CCCCC4)cc1	S2 tox inconclusive, ATXN2 expr inh inconclusive
Cn1c(SCC(=O)Nc2cc(Cl)cc(Cl)c2)nnc1-c1ccc2nonc2c1	S2 tox inconclusive, ATXN2 expr inh 32µM, TGFb inhibitor inconclusive
Cc1ccc(O)c(/C=N/NC(=O)CN2CCCC2)c1	S2 tox inconclusive, Six1-Eya2 inh -65.2 (no result: ATXN2 expr inh, CtBP-E1A blk)
CSc1cccc(-c2nnc(NC(=O)c3ccc4c(c3)OCCO4)o2)c1	none (no result: S2 tox, Six1-Eya2 inh, ATXN2 expr inh, CtBP-E1A blk)
Cc1nc2sc(C(N)=O)c(N)c2c2c1CCCC2	Six1-Eya2 inh inconclusive, TGFb inhibitor inconclusive, CtBP-E1A blk inconclusive, HepG2 viability 20µM
CCCS(=O)(=O)NCc1c(C)ncc2c1CCN(C(=O)c1cccc(Cl)c1F)C2	none (no result: Six1-Eya2 inh, ATXN2 expr inh, TGFb inhibitor, CtBP-E1A blk, HepG2 viability)
CC[n+]1c(/C=C/c2ccc(OC)c(OC)c2)ccc2ccccc21	none (no result: ATXN2 expr inh, CtBP-E1A blk)
O=C(Nc1ccccc1C(=O)N/N=C/c1ccco1)c1ccc(F)cc1	TGFb inhibitor inconclusive, HepG2 viability 13µM
CCOc1ccccc1CNCc1c(C(=O)O)n(Cc2ccc(F)cc2)c2cc(C)ccc12	S2 tox inconclusive (no result: Six1-Eya2 inh, CtBP-E1A blk)
CC(C)NC(=O)c1ccc(-n2c(-c3ccccc3)cc3c2CCCCC3)cc1	none (no result: S2 tox, Six1-Eya2 inh, ATXN2 expr inh, CtBP-E1A blk)
CC12CCC(C(=O)Nc3ccc(Br)cn3)(OC1=O)C2(C)C (stereo not drawn)	HepG2 viability 4.5µM
CC(C)Oc1ccc(C(=O)NCC2Cc3cc(F)cc(-c4cnccn4)c3O2)cc1 (stereo not drawn)	none (no result: Six1-Eya2 inh, ATXN2 expr inh, TGFb inhibitor, CtBP-E1A blk, HepG2 viability)
NCCC(=O)[N-][C@@H](Cc1cnc[nH]1)C(=O)O.[Zn]	none (no result: Six1-Eya2 inh, ATXN2 expr inh, TGFb inhibitor, CtBP-E1A blk, HepG2 viability)
CCN1CCCC1CNC(=O)c1cc2c(-c3ccc(Cl)cc3)nn(C)c2s1 (stereo not drawn)	S2 tox 14.1µM, Six1-Eya2 inh inconclusive, ATXN2 expr inh 25.1µM, TGFb inhibitor inconclusive
CCSc1ccc2c(c1)N(CCCN1CCN(C)CC1)c1ccccc1S2	TGFb inhibitor inconclusive
O=S(=O)(Cc1cc(Cl)nc(-c2ccccc2)n1)c1ccccc1	S2 tox inconclusive, ATXN2 expr inh 32µM, TGFb inhibitor inconclusive
c1ccc(N=Nc2ccc3cccccc2-3)cc1	S2 tox inconclusive, Six1-Eya2 inh -98, CtBP-E1A blk -90
Cn1c(SCC2CCCO2)nnc1C1CCN(Cc2ccc(-c3cccc(Cl)c3)o2)CC1 (stereo not drawn)	none (no result: Six1-Eya2 inh, ATXN2 expr inh, TGFb inhibitor, CtBP-E1A blk, HepG2 viability)
COc1ccc2nc3ccccc3[n+]([O-])c2c1	none (no result: S2 tox)
Cc1cc(C)nc(N/N=C2/CCCC/C2=C\c2ccccc2)n1	S2 tox inconclusive, ATXN2 expr inh 0.95µM, TGFb inhibitor inconclusive
COc1ccc(CNC(=O)c2c(N)n(CCCN3CCOCC3)c3nc4ccccc4nc23)cc1	ATXN2 expr inh inconclusive, TGFb inhibitor 11µM
c1csc(-c2nc3c4ccccc4c4ccccc4c3[nH]2)c1	Six1-Eya2 inh inconclusive, TGFb inhibitor inconclusive
CCc1ccc(Nc2nnc(SCC(=O)Nc3sccc3C(N)=O)s2)cc1	S2 tox inconclusive, TGFb inhibitor 10µM
CC(C)(C)OC(=O)COc1cc(OCC(=O)OC(C)(C)C)c2c(=O)cc(-c3ccccc3)oc2c1	S2 tox 20µM, ATXN2 expr inh 20µM, TGFb inhibitor inconclusive
